Assay outcomes deposited in PubChem by National Center for Advancing Translational Sciences (NCATS).
TDP1 cell CPT: qHTS for Inhibitors of human tyrosyl-DNA phosphodiesterase 1 (TDP1): qHTS in cells in presence of CPT | chicken DT40 Tdp1-/-;hTDP1 cells + 20 nM CPT, ATP luminescence, 48 h | AID 686979, 2013 | actives 12% (n = 420,000) | Potency, µM (series often up to 46.2 µM), actives largely listed as inhibitors; also: nearly all actives have a fitted effect of over 55% in size
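Chicken DT40 Tdp1-/- cells stably complemented with human TDP1 were seeded at 400 cells/well in medium containing 20 nM camptothecin, exposed to pin-transferred compounds, and grown at 37 °C for at least 48 hr. Viability was read as ATP luminescence.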
DRD3 agonist: qHTS of D3 Dopamine Receptor Agonist: qHTS; D(3) dopamine receptor (Homo sapiens), P35462; D3R DiscoveRx beta-arrestin cells, luminescence, 90 min; max activation, %; actives 0.58% (n = 410,000); in the data active = max activation above about 30%
Target sequence (P35462 whole entry, looked up): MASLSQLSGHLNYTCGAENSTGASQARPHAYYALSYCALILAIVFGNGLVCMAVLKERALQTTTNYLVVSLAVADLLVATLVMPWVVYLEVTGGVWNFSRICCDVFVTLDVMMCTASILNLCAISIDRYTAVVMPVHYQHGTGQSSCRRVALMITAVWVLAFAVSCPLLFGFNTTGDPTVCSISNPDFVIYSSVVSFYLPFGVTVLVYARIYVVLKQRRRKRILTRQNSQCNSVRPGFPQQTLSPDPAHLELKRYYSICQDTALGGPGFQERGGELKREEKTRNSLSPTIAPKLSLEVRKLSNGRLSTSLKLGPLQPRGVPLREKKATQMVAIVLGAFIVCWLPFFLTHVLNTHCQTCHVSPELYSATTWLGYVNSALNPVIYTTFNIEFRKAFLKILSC
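Cells at 1500/well, incubated overnight, then treated with pinned compounds (dopamine as control) for 90 min at 37 degrees C. DiscoveRx reagent added for 30 - 60 minutes at room temperature; luminescence read.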
IL1B secr inh: qHTS for Inhibitors of Inflammasome Signaling: IL-1-beta AlphaLISA Primary Screen; AID 743279, 2014; THP-1 LPS/ATP IL-1B secretion, AlphaLISA, 16 h; active compounds read low; actives 4.7% (n = 360,000); activity change, % at 57.5 µM; in the data active = activity change below about -50%; inconclusive = mostly about -30% to -49%
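Secreted IL-1B measured by AlphaLISA bead assay after 16 h compound exposure of THP-1 cells; compounds (final up to 57.5 uM) added 1 h before LPS (250 ng/mL) and ATP (1.25 mM) stimulation; lower signal means less secretion.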
ClpP mod: qHTS Assay for Activators of ClpP; ATP-dependent Clp protease proteolytic subunit (Bacillus subtilis (strain 168)), P80244; actives 1.9% (n = 340,000); purified B. subtilis ClpP, FRET peptide cleavage, 20 min; AID 651965, 2013; Potency, µM (top dose mostly 57.5 µM); active = well fitted falling curve with a large enough effect; inconclusive = small, poorly fitted or top-dose-only effect; inactive = no such curve, though single readings can be large or run the other way; also: the source files actives as falling curves though it sought activators and does not explain the sign; nearly all actives have a fitted effect of over 65% in size
Target sequence (P80244 whole entry, looked up): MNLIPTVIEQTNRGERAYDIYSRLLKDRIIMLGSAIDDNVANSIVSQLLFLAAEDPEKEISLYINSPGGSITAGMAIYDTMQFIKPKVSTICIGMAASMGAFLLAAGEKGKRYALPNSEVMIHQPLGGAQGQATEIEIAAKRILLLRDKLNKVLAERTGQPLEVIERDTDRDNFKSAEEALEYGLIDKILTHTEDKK
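Purified B. subtilis ClpP, 10 microg/mL final in Tris/HCl pH8 with KCl, BSA, glycerol and Tween-20, cleaved an Abz/nitrotyrosine-quenched decapeptide. Fluorescence (ex 320, em 430) was read at 0 and 20 min at room temperature. Delta was normalized to 5.8 microM ADEP and DMSO/no-enzyme controls.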
TDP1 cell noCPT: qHTS for Inhibitors of human tyrosyl-DNA phosphodiesterase 1 (TDP1): qHTS in cells in absence of CPT; DT40 Tdp1-/- hTDP1 cells, no CPT, ATP luminescence, 48 h; Potency, µM (highest dose often 46.2 µM), most hits filed as inhibitors; actives 15% (n = 420,000); AID 686978, 2013; also: nearly all actives have a fitted effect of over 55% in size
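Growth of hTDP1-complemented DT40 Tdp1-knockout cells is measured by ATP luminescence after at least 48 hr compound exposure at 37 °C, with DMSO substituting for the 20 nM CPT used in the parallel screen.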
DRD3 antagonist: qHTS of D3 Dopamine Receptor Antagonist: qHTS; D(3) dopamine receptor (Homo sapiens), P35462; max response, negative = inhibition, %; D3R cells, DiscoveRx beta-arrestin luminescence, antagonist mode; active compounds read low; actives 2.5% (n = 360,000); in the data active = max response below about -50%; inconclusive = no clear call, values can overlap the other calls
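Cells plated overnight at 1500 cells/well, then exposed to library compounds with dopamine controls for 90 minutes at 37 degrees C. DiscoveRx reagent added for 30–60 minutes at room temperature; luminescence read, quantitative HTS format.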
A number is an active result; – = inactive; ? = inconclusive; · = no result given; [ ] = remark or other dose. An excerpt weighted towards active compounds, which were near 21% of everything screened. Unless noted, calls follow the shape of the dose curve; as a rule, active = well fitted inhibition curve with a large enough effect; inconclusive = small, poorly fitted or top-dose-only effect; inactive = flat fitted curve, though single readings scatter.

SMILES | TDP1 cell CPT | DRD3 agonist | IL1B secr inh | ClpP mod | TDP1 cell noCPT | DRD3 antagonist
Cc1ccccc1Oc1nc(-c2ccccn2)nc2ccccc12 | 4.1µM | – | ? | – | 5.2µM | –
COc1ccc(-c2cc(C)no2)cc1S(=O)(=O)NC(C)C | – | – | · | – | – | ·
COc1ccc(CCC(=O)NCc2nc3cccnc3n2Cc2ccccc2)cc1 | ? | – | · | – | 16µM | ·
CCOc1ccc(NC(=O)N2CCC(CN3CCCCCC3)CC2)cc1 | 18.4µM | – | · | – | ? | ·
COc1ccc(CN(C)C(=O)c2oc3ccccc3c2CSC)cc1F | 23µM | – | – | · | 21µM | –
CCOC(=O)c1ccc(S(=O)(=O)Nc2ccccc2-c2nnn(CC)n2)cc1 | 15µM | – | – | – | 9.2µM | –
CCOc1ccc(NC(=O)C2CC(=O)OC2c2ccccc2)cc1 (centres undefined) | – | – | – | · | – | –
CCCCNC(=O)C1c2ccccc2OCC(=O)N1CCOC (centres undefined) | – | – | – | – | – | –
CC1(C(=O)Nc2ccc(F)cc2F)CCN1C(=O)Cc1ccc(Cl)cc1Cl (centres undefined) | ? | 78 | – | – | ? | –
O=S(=O)(c1ccccc1)N1CCC[C@@]2(CCN(c3ncccn3)C2)C1 | – | · | · | · | – | ·
CCOC(=O)Cn1nc(/C=C/c2ccc(C)cc2)ccc1=O | ? | – | – | 32µM | 23µM | –
COc1cc(/C=C/c2nc3ccccc3s2)cc(OC)c1O | – | – | – | – | – | –
Cc1ccc(-c2csc3ncnc(Nc4ccc(C(=O)O)cc4)c23)cc1 | ? | – | – | – | ? | –
COc1ccccc1N1CCN(C(=O)Nc2ccc([N+](=O)[O-])cc2)CC1 | ? | – | – | – | 16µM | –
COc1ccc2[nH]c(=O)c(CN(CC3CCCO3)C(=S)Nc3ccccc3)cc2c1 (centres undefined) | ? | – | – | – | ? | –
CCOC(=O)CSc1nc2c([nH]c3ccccc32)c(=O)n1-c1ccc(OCC)cc1 | – | – | · | – | – | ·
CCOC(=O)CNC(=O)c1ccc(-c2nn(C)c(=O)c3ccccc23)cc1 | – | – | · | – | – | ·
CCOC(=O)c1cnc(N)nc1C(F)(F)F | – | – | – | – | – | –
NC(=O)c1ccc(-n2nnnc2SCC(=O)Nc2ccccc2-c2ccccc2)cc1 | ? | – | – | – | 16µM | –
CCN(Cc1ccccc1)C(=O)CCc1nc(CN2CCN(C(=O)c3ccc([N+](=O)[O-])cc3)CC2)no1 | ? | – | – | · | ? | –
O=[N+]([O-])c1ccc(S(=O)(=O)Nc2ccncc2)cc1 | – | – | – | – | – | –
COc1ccc(C(C)=O)c(Oc2cc(NN3CCCCC3)c([N+](=O)[O-])cc2[N+](=O)[O-])c1 | – | – | – | – | – | ?
Cn1c(=O)[nH]c(=O)c2c1nc(Sc1nc3ccccc3s1)n2Cc1ccccc1 | 8.2µM | – | – | – | 6.5µM | –
S=C1NCCN1CC1CCN(CCC23CC4CC(CC(C4)C2)C3)CC1 | ? | – | ? | – | ? | –
CCCCCOc1ccc(Br)cc1/C(C)=N/NC1=NCCN1 | 5.8µM | – | -102.9 | – | 4.61µM | ?
SMILES | TDP1 cell CPT | DRD3 agonist | IL1B secr inh | ClpP mod | TDP1 cell noCPT | DRD3 antagonist
OC(COc1ccc(Br)cc1)CN1CCN(c2ccccc2)CC1 (centres undefined) | ? | – | – | – | ? | -51
COc1ccc(OC)c(CNC(=O)Nc2cn(CC(C)C)c(=O)c3ccccc23)c1 | ? | – | · | – | ? | ·
CN(Cc1nccs1)C(=O)C1CCC(=O)N(CCCc2ccccc2)C1 (centres undefined) | – | – | – | – | – | –
Cc1ccc(NC(=O)/C=C/c2ccc(S(=O)(=O)N3CCOCC3)cc2)cc1S(=O)(=O)N(C)C | ? | – | – | · | 15µM | -111
O=C(c1cccs1)N1CCCC(c2nc3c(nnn3Cc3ccccc3)c(=O)[nH]2)C1 (centres undefined) | ? | – | – | – | – | –
c1ccc(-c2cc(-c3nn4c(-c5ccco5)nnc4s3)c3ccccc3n2)cc1 | 7.1µM | – | – | – | 4.5µM | –
COCCNC(=O)Cn1c(=O)n(-c2ccc(C)c(C)c2)c(=O)c2c3c(sc21)CCCCC3 | – | – | · | – | – | ·
CCn1cc(C2CC(=O)NC2=O)c2ccccc21 (centres undefined) | – | – | – | – | – | –
Cc1nn(-c2ccccc2Cl)c(Cl)c1/C=N/Nc1nc2ccccc2s1 | ? | – | – | – | 12µM | –
Cc1ccc(-c2csc(=Nc3ccccc3)n2Cc2ccc3c(c2)OCO3)cc1 | 14.6µM | – | · | – | 9.2µM | ·
COc1cccc(-c2ncc3ccccc3c2COC(=O)c2ccc(C(F)(F)F)cc2)c1 | ? | – | – | – | ? | –
O=C(COc1ncnc2ccc(Br)cc12)NC1CCCC1 | – | – | – | – | – | –
Cc1nn(CC(=O)NCC(C)c2ccccc2)c(=O)c2cc(-c3ccccc3)nn12 (centres undefined) | – | – | – | · | ? | –
COc1cccc(NC(=O)c2cc3ccccc3cc2OC)c1 | – | – | – | – | ? | –
COc1ccc(S(=O)(=O)N2CCOCC2)cc1NC(=O)/C=C/c1ccccc1 | – | – | -52 | · | – | –
COc1ccc(-c2nc3n(n2)C(c2ccc(O)cc2)C(C(=O)Nc2cccnc2)=C(C)N3)cc1OC (centres undefined) | – | – | · | – | – | ·
COc1cc(CNC(=O)OC2CC3CC2[C@H]2CCCCN2C3=O)cc(OC)c1 (some centres undefined) | – | – | – | – | – | –
COc1ccc(-c2cc(C(F)(F)F)nc(SCC(=O)N3CCCCC3C)n2)cc1OC (centres undefined) | ? | – | · | – | ? | ·
O=C(c1c(F)cccc1F)N(Cc1ccccn1)C1CCCC1 | 18µM | – | – | – | 4.6µM | –
